Assay outcomes deposited in PubChem BioAssay by Broad Institute.
This is one part of a sample in which hits are shown more often than they occur.
NOMO-1 viab – STK33 inhibitor candidate reducing NOMO-1 cell viability; NOMO-1 AML viability, CellTiter-Glo luminescence, 72 h; inhibition, % (no concentration beside the values); 7.5% of 37,000 active; AID 2330; in the data active = inhibition above about 80%; inconclusive = no clear call, values can overlap the other calls
U2OS ROS induce – inducers of reactive oxygen species in cancer cells; U2OS ROS induction, H2DCF-DA fluorescence; ROS induction (% of piperlongumine), % at 10 µM; 2% of 46,000 active; AID 624156; in the data active = ROS induction above about 79%, passing the limit was not always enough; inconclusive = no clear call, values can overlap the other calls;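 also: 0% = DMSO vehicle median and 100% = reference compound median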
* marks the source's active call; other numbers are inactive results; ? = inconclusive; nt = no result shown.

SMILES | NOMO-1 viab | U2OS ROS induce
C[C@H]1CN([C@@H](C)CO)C(=O)c2cccc(NC(=O)c3cnccn3)c2O[C@H]1CN(C)S(=O)(=O)c1ccccc1 | -2.0 | 6.6
Cc1cc(C)nc(SCC(=O)c2ccc(Oc3ccccc3)cc2)n1 | 9.2 | -8.9
C[C@H]1CN([C@@H](C)CO)C(=O)Cc2cc(NS(=O)(=O)c3ccc(Cl)cc3)ccc2O[C@H]1CN(C)Cc1ccc(-c2ccccc2)cc1 | 110.6* | 3.2
C[C@@H]1CN([C@@H](C)CO)C(=O)c2cc(NC(=O)Cc3ccccc3)ccc2O[C@H]1CN(C)C(=O)Nc1ccc(C(F)(F)F)cc1 | 27.9 | 9.1
Cc1ccc(-c2nnc3c4ccccc4c(C)nn23)cc1S(=O)(=O)N1CCOCC1 | 4.2 | 13.1
Cc1cc(C)nc(SCc2nnc(SCC(=O)NCc3ccccc3)o2)n1 | nt | -10.3
O=C(C1CCCO1)N1N=C(c2c(-c3ccccc3)c3cc(Cl)ccc3[nH]c2=O)CC1c1ccco1 (stereo not drawn) | 92.8* | 177.9*
O=C1N(CCS(=O)(=O)c2ccccc2)Cc2ccccc2[C@@H]2OC(c3ccc(OCCCO)cc3)=N[C@]12CCS(=O)(=O)c1ccccc1 | nt | 95.6*
O=C(/C=C/c1ccc(O)cc1)NCC(O)c1ccc(O)cc1 (stereo not drawn) | 8.0 | -1.6
C[C@@H]1CN([C@H](C)CO)C(=O)c2cccc(NC(=O)Nc3ccc4c(c3)OCO4)c2O[C@@H]1CN(C)Cc1ccc(Oc2ccccc2)cc1 | 32.4 | 14.0
O=C(Nc1ccc(I)cc1C(=O)NCCN1CCOCC1)c1ccccc1Cl | 22.5 | 6.8
Cc1ccc(CNC(=O)CSc2nc(NC3CCCCC3)c3ccccc3n2)cc1 | nt | 12.1
COc1ccccc1OCCSc1n[nH]c2nc3ccccc3n12 | 6.6 | 2.7
COc1ccc(NC(=O)N(C)C[C@@H]2Oc3ccc(NC(=O)Nc4ccccc4)cc3CC(=O)N([C@@H](C)CO)C[C@@H]2C)cc1 | 6.0 | -4.4
C[C@@H]1CN([C@H](C)CO)C(=O)c2cccc(NC(=O)Nc3ccc(C(F)(F)F)cc3)c2O[C@@H]1CN(C)Cc1ccc(Oc2ccccc2)cc1 | 106.6* | 4.8
Cc1nc(SCC(=O)Nc2cccc(Cl)c2Cl)nc2c1CCCC2 | -6.2 | nt
Cc1noc(C)c1NC(=O)Nc1cccc2c1O[C@H](CN(C)S(C)(=O)=O)[C@@H](C)CN([C@H](C)CO)C2=O | 13.7 | -6.5
COCCOC(=O)N1C(=O)[C@@]2(c3cc(C#CCCO)ccc31)[C@H](c1ccccc1OCCO)N1[C@H](c3ccccc3)[C@H](c3ccccc3)OC(=O)[C@H]1[C@@H]2C(=O)N1CCc2cc(OC)c(OC)cc2C1 | nt | 94.7*
CC(C)(O)/C(=C/C#N)n1cccn1 | nt | -6.6
C[C@@H]1CCCCO[C@H](CN(C)S(=O)(=O)c2ccccc2)[C@@H](C)CN([C@H](C)CO)C(=O)c2cc(NC(=O)c3ccncc3)ccc2O1 | 22.3 | 1.2
COc1ccc(CN(C)C[C@H]2OCCCC[C@@H](C)Oc3ccc(NC(=O)Nc4ccc(C(F)(F)F)cc4)cc3C(=O)N([C@H](C)CO)C[C@@H]2C)cc1 | 85.1* | 40.0
CCc1ccc(O)c(NC(=S)NC(=O)COc2ccc(C)cc2C)c1 | 119.6* | nt
COc1cccc(C2CC(C(F)(F)F)n3ncc(C(=O)O)c3N2)c1 (stereo not drawn) | -4.4 | 13.9
COc1ccc([Si](C)(C)[C@H]2[C@H](CCO)O[C@@]3(C(=O)N(Cc4cccc(N5CCC5=O)c4)c4ccccc43)[C@@H]2C)cc1 | nt | 106.8*
C[C@@H]1CCCCO[C@H](CN(C)Cc2ccccc2)[C@@H](C)CN([C@H](C)CO)C(=O)c2cc(NS(=O)(=O)c3cccs3)ccc2O1 | 28.0 | 5.3
SMILES | NOMO-1 viab | U2OS ROS induce
C[C@H](CO)N1C[C@H](C)[C@H](CN(C)Cc2ccc(Cl)c(Cl)c2)Oc2ccc(NC(=O)Nc3ccc(F)cc3)cc2C1=O | -11.3 | 9.0
CC(C)(C)OC(=O)Nc1ccc(/C=N/NC(=O)c2ccccc2O)cc1 | nt | 34.1
NC(=O)CC1C(=O)N(c2ccc(Cl)cc2)C(=S)N1Cc1cccnc1 (stereo not drawn) | 21.1 | nt
C[C@@H]1O[C@@H](Oc2cc(O)c3c(=O)c(-c4ccc(O)cc4)coc3c2)[C@H](O)[C@H](O)[C@H]1O | 5.2 | 7.4
CCS(=O)(=O)c1ccc2nc(SCC(=O)n3c4c(c5ccccc53)CCCC4)oc2c1 | 12.3 | -12.4
C[C@H](CO)N1C[C@H](C)[C@H](CN(C)S(=O)(=O)c2cn(C)cn2)Oc2ccc(NC(=O)Nc3ccc(C(F)(F)F)cc3)cc2CC1=O | 124.9* | 9.1
O=c1oc(Cl)c(Cl)c2ccccc12 | 119.2* | 45.1
CCC1CCCCN1C(=O)CN1C(=O)c2ccccc2C1=O (stereo not drawn) | nt | -0.2
C[C@@H]1CCCCO[C@H](CN(C)Cc2ccc(C(F)(F)F)cc2)[C@@H](C)CN([C@H](C)CO)C(=O)c2cc(NC(=O)Nc3ccc(F)cc3)ccc2O1 | 100.2* | 32.9
CCOC(=O)c1ccccc1NC(=O)C(C)Oc1cc(C)c(Cl)c(C)c1 (stereo not drawn) | 35.4 | nt
CC(=O)N1Cc2ccccc2C[C@@]2(N=C(c3ccc(OCCCO)cc3)O[C@H]2c2ccccc2)C1=O | nt | 78.7*
N#CC(C#N)=C(Nc1ccc(Br)cc1)SCc1ccc(F)cc1 | 111.8* | 8.5
Cc1cc(C(=O)Nc2ccc(OCC(=O)O)cc2)ccc1[N+](=O)[O-] | -14.8 | nt
C[C@@H]1CN([C@@H](C)CO)C(=O)c2cc(NS(=O)(=O)c3ccc(F)cc3)ccc2O[C@@H]1CN(C)Cc1ccccc1 | 17.9 | -0.1
COc1cc(NC(=O)C2CC=CCC2C(=O)O)ccc1NC(=O)c1ccccc1 (stereo not drawn) | 12.4 | -1.7
O=C(N/N=C/c1ccc(CO)o1)c1ccccn1 | nt | -18.8
CCOC(=O)c1ccccc1NC(=O)C(C)Oc1ccc2c(C)cc(=O)oc2c1 (stereo not drawn) | 103.8* | nt
C[C@@H]1CN([C@@H](C)CO)C(=O)c2cccc(NC(=O)Nc3ccc4c(c3)OCO4)c2O[C@@H]1CN(C)Cc1ccc(Oc2ccccc2)cc1 | 94.6* | 71.2
